Where “and” joins values, the source holds several entries; their conditions need not be identical. Equal values may be shown once. Compounds without any hit were thinned out: in the full panel of roughly 79,000, 15% have a hit. The source holds several records for some structures; these can differ, active in one and inactive in another. Calls of active or inactive are those of the source. Rule as the data show it: active = growth inhibition above about 70%; inactive = the rest.
What was measured:
[1] = NCI Yeast Anticancer Drug Screen. Data for the rad52 strain (AID 147);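 also: 0% = growth of vehicle-treated control cultures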; details: S. cerevisiae rad52 mutant growth inhibition, stronger effect = higher value
Summary of the method: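 Vehicle-treated cultures served as the reference for growth inhibition of compound-exposed yeast bearing a DNA repair mutation.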

[2] = NCI Yeast Anticancer Drug Screen. Data for the wt1 strain (AID 149);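 also: 0% = growth of vehicle-treated wt1 cultures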; details: S. cerevisiae wt1 strain (SPY 50644) growth inhibition, stronger effect = higher value
Summary of the method: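 Growth inhibition read against vehicle controls after compound exposure of the wt1 yeast strain.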

[3] = NCI Yeast Anticancer Drug Screen. Data for the mgt1 strain (AID 153); details: S. cerevisiae mgt1 mutant growth inhibition, stronger effect = higher value
Summary of the method: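 mgt1 strain exposed; growth vs vehicle control recorded as inhibition.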

[4] = NCI Yeast Anticancer Drug Screen. Data for the rad50 strain (AID 155);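 also: 0% = growth of vehicle-only cultures of the same strain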; details: S. cerevisiae rad50 strain growth inhibition, stronger effect = higher value
Summary of the method: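 Readout: growth inhibition relative to vehicle-treated cultures. Compound exposure was carried out in a genetically defined yeast strain deficient in DNA damage repair.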

[5] = NCI Yeast Anticancer Drug Screen. Data for the mec2-1 strain (AID 157); details: S. cerevisiae mec2-1 strain, stronger effect = higher value
Summary of the method: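 Vehicle-treated cultures served as reference for growth inhibition of compound-exposed mec2-1 yeast.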

[6] = NCI Yeast Anticancer Drug Screen. Data for the rad14 strain (AID 159);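 also: 0% = growth of vehicle-treated control cultures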; details: S. cerevisiae rad14 strain growth inhibition, stronger effect = higher value
Summary of the method: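 Growth inhibition vs vehicle controls; genetically altered yeast strain (DNA damage repair defect) treated with test compounds.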

[7] = NCI Yeast Anticancer Drug Screen. Data for the sgs1 mgt1 strain (AID 161);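 also: 0% = growth of cultures given vehicle only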; details: S. cerevisiae sgs1 mgt1 strain, stronger effect = higher value
Summary of the method: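 Genetically altered yeast, compound exposure, growth inhibition relative to vehicle.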

[8] = NCI Yeast Anticancer Drug Screen. Data for the cln2 rad14 strain (AID 165);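 also: 0% = growth equal to vehicle treated cultures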; details: S. cerevisiae cln2 rad14 strain, stronger effect = higher value
Summary of the method: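 Each compound was tested on cln2 rad14 yeast. Inhibition of growth was calculated against vehicle-exposed controls.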

[9] = NCI Yeast Anticancer Drug Screen. Data for the bub3 strain (AID 167); details: S. cerevisiae bub3 mutant strain, stronger effect = higher value
Summary of the method: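 Readout: yeast growth inhibition, expressed relative to vehicle-only wells. The test organism is a mutant strain from a panel with lesions in DNA repair or checkpoint genes.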

[10] = NCI Yeast Anticancer Drug Screen. Data for the wt2 strain (AID 169);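 also: 0% = growth of vehicle-treated yeast cultures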; details: S. cerevisiae wt2 strain growth inhibition, stronger effect = higher value
Summary of the method: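 Inhibition of yeast growth was determined after compound treatment, normalised to controls receiving only vehicle.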

[11] = NCI Yeast Anticancer Drug Screen. Data for the mlh1 strain (AID 171);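 also: 0% = growth of vehicle-treated control cultures of the same strain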; details: S. cerevisiae mlh1 strain growth inhibition, stronger effect = higher value
Summary of the method: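 Vehicle-normalised growth inhibition of a repair- or checkpoint-altered yeast strain following compound treatment.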

[12] = NCI Yeast Anticancer Drug Screen. Data for the sgs1 strain (AID 173);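 also: 0% = growth of vehicle-only control cultures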; details: S. cerevisiae sgs1 mutant, stronger effect = higher value
Summary of the method: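 Screen format: yeast with repair or checkpoint alterations, compound exposure, growth read relative to vehicle.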

[13] = NCI Yeast Anticancer Drug Screen. Data for the mlh1 rad18 strain (AID 175); details: S. cerevisiae mlh1 rad18 strain growth inhibition, stronger effect = higher value
Summary of the method: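 Vehicle-treated cultures served as the reference for growth inhibition in a yeast strain carrying DNA damage repair alterations exposed to each compound.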

[14] = NCI Yeast Anticancer Drug Screen. Data for the rad18 strain (AID 177); details: S. cerevisiae rad18 mutant growth inhibition, stronger effect = higher value
Summary of the method: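 Test articles were incubated with altered yeast defective in DNA damage repair. Results are given as inhibition of growth versus vehicle.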

[15] = NCI Yeast Anticancer Drug Screen. Data for the rad50EPP+ strain (AID 151);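 also: 0% = growth of vehicle-treated control cultures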; details: S. cerevisiae rad50 mutant strain, stronger effect = higher value
Summary of the method: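 In this screen, rad50EPP+ yeast were exposed to compounds. Growth inhibition was scored against vehicle-treated controls.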

[16] = NCI Yeast Anticancer Drug Screen. Data for the CLN2oe strain (AID 163);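 also: 0% = growth of vehicle-only control cultures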; details: S. cerevisiae CLN2oe strain, stronger effect = higher value
Summary of the method: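 Inhibition relative to vehicle-treated yeast is reported. Cells: strain with genetic alteration in cell-cycle control, grown with compound.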

[17] = at 5.0 µM (retest, dose inferred, filed as 0.5)
[18] = at 50.0 µM (retest, dose inferred, filed as 5.0)

Measured: growth inhibition

O=C(O)C1C2c3ccccc3C(c3ccccc32)C1C(=O)O (stereo unspecified)
71.2% (active) and -29.5% (inactive): [9]; at 50.0 µM
86.6% (active) and -20.4% (inactive): [5]; at 50.0 µM
inactive: [1]; at 1.2 µM -1% | [1]; at 3.7 µM -1% | [1]; at 11.0 µM 2% | [1]; at 33.0 µM 0% | [1]; at 100.0 µM 11% | [2]; at 1.2 µM -3% | [2]; at 3.7 µM -3% | [2]; at 11.0 µM -2% | [2]; at 33.0 µM -1% | [2]; at 100.0 µM -2% | [3]; at 1.2 µM -3% | [3]; at 3.7 µM -2% | [3]; at 11.0 µM -2% | [3]; at 33.0 µM -2% | [3]; at 100.0 µM 0% | [4]; at 1.2 µM 0% | [4]; at 3.7 µM 4% | [4]; [17] 7% | [4]; at 11.0 µM 4% | [4]; at 33.0 µM 3% | [4]; [18] 47% | [4]; at 50.0 µM 52.6% and -32.8% | [4]; at 100.0 µM 12% | [5]; at 1.2 µM -2% | [5]; at 3.7 µM -5% | [5]; [17] -7% | [5]; at 11.0 µM -3% | [5]; at 33.0 µM -2% | [5]; [18] -1% | [5]; at 100.0 µM -1% | [6]; at 1.2 µM -2% | [6]; at 3.7 µM 1% | [6]; at 11.0 µM 0% | [6]; at 33.0 µM -2% | [6]; at 100.0 µM 2% | [7]; [17] -5% | [7]; [18] 16% | [7]; at 50.0 µM 52.7% and -33% | [8]; [17] 3% | [8]; [18] 10% | [8]; at 50.0 µM 25% and 11.1% | [9]; at 1.2 µM -4% | [9]; at 3.7 µM -3% | [9]; [17] 2% | [9]; at 11.0 µM -5% | [9]; at 33.0 µM -2% | [9]; [18] 17% | [9]; at 100.0 µM -2% | [10]; at 1.2 µM 0% | [10]; at 3.7 µM -10% | [10]; at 11.0 µM 5% | [10]; at 33.0 µM -1% | [10]; at 100.0 µM -16% | [11]; at 1.2 µM -4% | [11]; at 3.7 µM -4% | [11]; at 11.0 µM -1% | [11]; at 33.0 µM -4% | [11]; at 100.0 µM 1% | [12]; at 1.2 µM -12% | [12]; at 3.7 µM -22% | [12]; at 11.0 µM -3% | [12]; at 33.0 µM 5% | [12]; at 100.0 µM 12% | [13]; [17] 3% | [13]; [18] 69% | [13]; at 50.0 µM 37.1% and -42.5% | [14]; at 1.2 µM -4% | [14]; at 3.7 µM -2% | [14]; at 11.0 µM -1% | [14]; at 33.0 µM -2% | [14]; at 100.0 µM 6%

CN(C)CCC(C(=O)C(Br)Br)(c1ccccc1)c1ccccc1
active: [2]; at 33.0 µM 98% | [2]; at 100.0 µM 99% | [15]; at 100.0 µM 72% | [3]; at 11.0 µM 96% | [3]; at 33.0 µM 99% | [3]; at 100.0 µM 99% | [4]; at 11.0 µM 82% | [4]; at 33.0 µM 99% | [4]; [18] 99% | [4]; at 50.0 µM 98.8% | [4]; at 100.0 µM 99% | [5]; at 11.0 µM 96% | [5]; at 33.0 µM 99% | [5]; at 50.0 µM 99.3% | [5]; at 100.0 µM 100% | [6]; at 11.0 µM 95% | [6]; at 33.0 µM 99% | [6]; at 100.0 µM 99% | [7]; [18] 99% | [7]; at 50.0 µM 97.3% | [16]; at 11.0 µM 74% | [16]; at 33.0 µM 99% | [16]; at 100.0 µM 98% | [8]; [18] 99% | [8]; at 50.0 µM 99.1% | [9]; at 11.0 µM 94% | [9]; at 33.0 µM 99% | [9]; [18] 98% | [9]; at 50.0 µM 99.5% | [9]; at 100.0 µM 99% | [10]; at 11.0 µM 73% | [10]; at 33.0 µM 99% | [10]; at 100.0 µM 99% | [11]; at 33.0 µM 99% | [11]; at 100.0 µM 100% | [13]; [18] 99% | [13]; at 50.0 µM 99% | [14]; at 11.0 µM 88% | [14]; at 33.0 µM 99% | [14]; at 100.0 µM 99%
inactive: [2]; at 1.2 µM -2% | [2]; at 3.7 µM -1% | [2]; at 11.0 µM 26% | [15]; at 1.2 µM -2% | [15]; at 3.7 µM -5% | [15]; at 11.0 µM -1% | [15]; at 33.0 µM 21% | [3]; at 1.2 µM -1% | [3]; at 3.7 µM 0% | [4]; at 1.2 µM 0% | [4]; at 3.7 µM 12% | [4]; [17] 16% | [5]; at 1.2 µM 3% | [5]; at 3.7 µM 2% | [5]; [17] 16% | [5]; [18] 38% | [6]; at 1.2 µM 7% | [6]; at 3.7 µM 30% | [7]; [17] 40% | [16]; at 1.2 µM 0% | [16]; at 3.7 µM 12% | [8]; [17] 19% | [9]; at 1.2 µM -6% | [9]; at 3.7 µM 0% | [9]; [17] -69% | [10]; at 1.2 µM 0% | [10]; at 3.7 µM 2% | [11]; at 1.2 µM 2% | [11]; at 3.7 µM 1% | [11]; at 11.0 µM 61% | [13]; [17] 33% | [14]; at 1.2 µM 2% | [14]; at 3.7 µM 11%

— PubChem BioAssay (NCI)
